Laboratory results: PubChem BioAssay AID1159580 (chemical genetic matrix, 2015)
“And” between values parts separate entries of the source, which are not always exact repeats. Equal entries are not always repeated. Screen size: about 5,500 compounds; about 2,000 (36%) were called active. Another 18% or so got no clear call; they are omitted. No stated cut-off is given here; in the data, active means normalized growth mostly below about 0.91 (no sharp cut-off); inconclusive means no clear call, values can overlap the other calls; inactive means mostly above about 0.92. This is one part of the list.

Test: chemical genetic growth profiling, strain panel (AID 1159580);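 further: tested at 20 µM; growth read once vehicle control cultures reached saturation at 30 °C; 1 = growth at the plate median or of vehicle wells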
Settings: S. cerevisiae deletion strains, growth OD

Measured: normalized growth

CCC(N)C(O)c1ccc(O)c(O)c1 (configuration not stated)
inactive: locus YAL013W, strain DEP1, stronger effect = lower value 1.02 | locus YAL021C, strain ccr4, stronger effect = lower value 1 | locus YAL026C, strain drs2, stronger effect = lower value 0.987 | locus YAL030W, strain snc1, stronger effect = lower value 0.986 | locus YBL061C, strain skt5, stronger effect = lower value 0.99 | locus YBR009C, strain hhf1, stronger effect = lower value 0.986 | locus YBR021W, strain FUR4, stronger effect = lower value 0.995 | locus YBR023C, strain chs3, stronger effect = lower value 0.994 | locus YBR171W, strain sec66, stronger effect = lower value 0.976 | locus YBR229C, strain ROT2, stronger effect = lower value 1.02 | locus YBR231C, strain swc5, stronger effect = lower value 0.984 | locus YBR279W, strain paf1, stronger effect = lower value 0.991 | locus YCL011C, strain gbp2, stronger effect = lower value 0.996 | locus YCL016C, strain dcc1, stronger effect = lower value 0.998 | locus YCL029C, strain bik1, stronger effect = lower value 0.992 | locus YCL061C, strain MRC1, stronger effect = lower value 0.991 | locus YCL069W, strain vba3, stronger effect = lower value 1 | locus YCR088W, strain abp1, stronger effect = lower value 0.997 | locus YDL005C, strain med2, stronger effect = lower value 0.993 | locus YDL035C, strain GPR1, stronger effect = lower value 1.02 | locus YDL040C, strain nat1, stronger effect = lower value 0.99 | locus YDL074C, strain BRE1, stronger effect = lower value 1 | locus YDL101C, strain DUN1, stronger effect = lower value 1.01 | locus YDL134C, strain PPH21, stronger effect = lower value 1 | locus YDL185W, strain tfp1, stronger effect = lower value 0.968 | locus YDL192W, strain arf1, stronger effect = lower value 0.998 | locus YDR001C, strain nth1, stronger effect = lower value 0.99 | locus YDR069C, strain doa4, stronger effect = lower value 0.981 | locus YDR101C, strain arx1, stronger effect = lower value 0.995 | locus YDR137W, strain rgp1, stronger effect = lower value 1.02 | locus YDR150W, strain NUM1, stronger effect = lower value 1.02 | locus YDR159W, strain sac3, stronger effect = lower value 0.965 | locus YDR162C, strain NBP2, stronger effect = lower value 1.02 | locus YDR195W, strain ref2 0.931 | locus YDR297W, strain sur2, stronger effect = lower value 0.991 | locus YDR318W, strain mcm21, stronger effect = lower value 0.977 | locus YDR334W, strain swr1, stronger effect = lower value 0.994 | locus YDR335W, strain msn5, stronger effect = lower value 0.993 | locus YDR388W, stronger effect = lower value 0.993 | locus YDR392W, strain spt3, stronger effect = lower value 0.934 | locus YDR502C, strain sam2, stronger effect = lower value 0.998 | locus YEL003W, strain gim4, stronger effect = lower value 0.997 | locus YEL037C, strain rad23, stronger effect = lower value 1.02 | locus YEL061C, strain CIN8 (second series), stronger effect = lower value 0.988 | locus YEL061C, strain CIN8, stronger effect = lower value 1.01 | locus YER015W, strain faa2, stronger effect = lower value 0.984 | locus YER016W, strain bim1, stronger effect = lower value 0.989 | locus YER110C, stronger effect = lower value 0.985 | locus YER111C, strain swi4, stronger effect = lower value 0.989 | locus YER155C, strain BEM2 (second series), stronger effect = lower value 0.979 | locus YER155C, strain BEM2, stronger effect = lower value 1.01 | locus YER167W, strain BCK2, stronger effect = lower value 1.03 | locus YFR010W, strain ubp6, stronger effect = lower value 0.983 | locus YGL078C, strain dbp3, stronger effect = lower value 1 | locus YGL086W, strain mad1, stronger effect = lower value 0.988 | locus YGL167C, strain pmr1, stronger effect = lower value 0.985 | locus YGL173C, strain kem1, stronger effect = lower value 0.998 | locus YGL227W, strain vid30, stronger effect = lower value 0.983 | locus YGL240W, strain doc1, stronger effect = lower value 0.96 | locus YGL248W, strain PDE1, stronger effect = lower value 1.01 | locus YGL253W, strain hxk2, stronger effect = lower value 1.01 | locus YGR078C, strain PAC10, stronger effect = lower value 0.991 | locus YGR135W, strain pre9, stronger effect = lower value 0.993 | locus YGR229C, strain SMI1, stronger effect = lower value 1.02 | locus YGR252W, strain gcn5, stronger effect = lower value 1.04 | locus YHR013C, strain ard1, stronger effect = lower value 0.989 | locus YHR027C, strain rpn1, stronger effect = lower value 0.985 | locus YHR030C, strain SLT2, stronger effect = lower value 1.01 | locus YHR079C, strain IRE1 (second series), stronger effect = lower value 0.986 | locus YHR079C, strain IRE1, stronger effect = lower value 1.02 | locus YHR094C, strain hxt1, stronger effect = lower value 0.988 | locus YHR129C, strain ARP1, stronger effect = lower value 1.01 | locus YHR142W, strain chs7, stronger effect = lower value 1.01 | locus YHR200W, strain rpn10, stronger effect = lower value 0.994 | locus YIL066C, strain RNR3, stronger effect = lower value 1.01 | locus YIL073C, strain SPO22, stronger effect = lower value 1.03 | locus YIL125W, strain kgd1, stronger effect = lower value 0.995 | locus YIR030C, strain dcg1, stronger effect = lower value 0.987 | locus YJL092W, strain hpr5, stronger effect = lower value 0.99 | locus YJL095W, strain BCK1 (second series), stronger effect = lower value 0.991 | locus YJL095W, strain BCK1, stronger effect = lower value 1 and 1.01 | locus YJL115W, strain asf1, stronger effect = lower value 0.992 | locus YJL129C, strain trk1, stronger effect = lower value 0.993 | locus YJL134W, strain LCB3, stronger effect = lower value 1.01 | locus YJL154C, strain vps35, stronger effect = lower value 0.993 | locus YJL164C, strain tpk1, stronger effect = lower value 0.994 | locus YJL166W, strain qcr8, stronger effect = lower value 0.988 | locus YJL168C, strain set2, stronger effect = lower value 0.99 | locus YJL187C, strain SWE1 (second series), stronger effect = lower value 0.996 | locus YJL187C, strain SWE1, stronger effect = lower value 0.983 | locus YJR043C, strain POL32, stronger effect = lower value 0.975 | locus YJR066W, strain TOR1, stronger effect = lower value 0.983
